Results taken from ChEMBL document CHEMBL4513216, “Probing the Open Global Health Chemical Diversity Library for Multistage-Active Starting Points for Next-Generation Antimalarials” (ACS Infect Dis, 2020).
Out of some 65,000 compounds screened, about 2,100 (3.2%) showed an effect of 50% or more. The median lay at about -52%. This is one part of a sample in which strong results are shown more often than they occur.

System: Plasmodium falciparum
Assay: Screen against P. falciparum Asexual Blood Stage (ABS), at 5uM
Format: functional, Dd2
Conditions: tested at 5 uM

Row | Compound | INHIBITION [%]
1 | Cc1noc(C)c1CN1CC[C@H]2OCC[C@@]2(C(=O)NCC2CC2)C1 | -139
2 | CN(C)[C@@H]1CCN(c2ncccn2)[C@H]1Cc1ccccc1 | 78.1
3 | c1cncc(C(Cn2cnnc2)N2CCOCC2)c1 (stereo unspecified) | -88.3
4 | Cc1ccc(Cl)cc1-n1nnnc1C1(N2CCCC2)CCCCC1 | -125
5 | O=C(NCCOc1cccc(Cl)c1Cl)N1CCC2(CC1)OCCO2 | -68.2
6 | COCCCN1CCCCC12CC(=O)N(Cc1ccccn1)C2 (stereo unspecified) | -98.8
7 | NC(=O)CN1CCC(Nc2ccnc3ccc(Cl)cc23)CC1 | 94.4
8 | CN(C)c1ncc2c(n1)C1(CCN(Cc3cccnc3)C1)COC2 (stereo unspecified) | -4.75
9 | CNC(=O)CN1CCOCC2(CCCN(Cc3cccnc3)C2)C1 (stereo unspecified) | -8.58
10 | O=C(c1ccncc1F)N1C[C@@H]2OCCN(CC3CC3)[C@@H]2C1 | -66.6
11 | Cc1ncc2c(c1CNC(=O)C1(C)CC1)CCNC2 | -29.6
12 | CCOC(=O)N1CCC2(CCNC2)C1 (stereo unspecified) | -85.4
13 | Cc1nc(N2C[C@H]3CNC[C@H]3C2)c2sccc2n1 | -54.7
14 | Cc1ccc(N2CC[C@@H]3CN(Cc4cc[nH]n4)C[C@@H]3C2)nn1 | -19.6
15 | c1ccc(OC[C@H]2CCC[C@]23CN(Cc2nccs2)CCO3)nc1 | 6.16
16 | COc1ccc(C[C@H]2CNCC[C@@H]2OC)cc1 | 78.3
17 | CCN1CCN(Cc2nc(C)no2)CC1 | -11.7
18 | CN(Cc1cncnc1)[C@H]1CN(Cc2ccco2)[C@@H]2CCCO[C@@H]21 | -96.6
19 | c1ccc(OCC2C[C@@H]3[C@@H](C2)OCCN3Cc2ccoc2)nc1 (stereo partly specified) | 12
20 | CCOCC(O)CN1CCN(C(=O)Cc2ccc(C)nc2)CC1 (stereo unspecified) | -7.76
21 | CO[C@@H]1CCN(S(=O)(=O)N(C)C)[C@@H]2CN(Cc3cccnc3)C[C@@H]21 | -88.2
22 | O=C(Nc1ccc(Cn2cccn2)cc1)N1CCC2(CC1)OCCO2 | -153

Row | Compound | INHIBITION [%]
23 | CN1CCN(Cc2ccccc2CNC(=O)c2ccc(Cl)cc2F)CC1 | 77.2
24 | CCCn1nc(C)c(-c2cncn2CC2(N(C)C)CCC(C)CC2)c1C (stereo unspecified) | 70.3
25 | c1cnc(N2CCCC3(CCN(CC4CCC4)C3)C2)nc1 (stereo unspecified) | 53.9
26 | CO[C@H]1CCN(S(=O)(=O)c2cccnc2)[C@@H]2CN(CC3CC3)C[C@H]12 | 31
27 | O=C(c1ccsc1)N1CCN2C[C@H](OCc3ccccn3)C[C@H]2C1 | -131
28 | COc1ccc(OC)c(CNCc2ccnc(N3CCCCC3)c2)c1 | 75.8
29 | CC(C)N1CCO[C@H]2CN(C(=O)c3ccccn3)C[C@H]21 | -46.1
30 | c1cc(CO[C@@H]2CC[C@H]3[C@H]2OCCN3Cc2ccoc2)ccn1 | -169
31 | CCN(CC)CCNS(=O)(=O)c1cccc(CSC)c1 | 83.4
32 | COCCCN1CCCC12CCN(Cc1cccnc1OC)CC2 | 8.49
33 | Cc1cc(C(=O)N2CCC3(CCN3Cc3ccc(F)cc3)C2)no1 (stereo unspecified) | 4.88
34 | Fc1ccc2c(c1)C1(CCNCC1)CC2NC1CC1 (stereo unspecified) | 83
35 | Cc1csc(CN2C[C@@H]3CN(C)CCO[C@@H]3C2)n1 | -19.5
36 | Cc1cc(C)c(N(CC(O)CNCc2ccccc2)S(C)(=O)=O)c(C)c1 (stereo unspecified) | 70.4
37 | O=C(C1CC1)N1CCC2(CC1)CNCCO2 | -34.5
38 | CCc1noc(CC)c1CC(=O)N1CCN(C(C#N)C(C)C)CC1 (stereo unspecified) | -154
39 | Cc1nccn1CCN(C)c1nc(-c2ccc(Cl)cc2)nc2c1CNC2 | 70.5
40 | CCN(CC)CCNC(=O)c1ccc(-n2ccc3ccccc32)s1 | 90.5
41 | OCCN1CCN(Cc2cc3c(cc2Br)OCCO3)CC1 | 1.48
42 | OCCN1CCC(CNCc2ccc(Br)cc2)CC1 | 86.7
43 | Cc1ccc(CNC(CN2CCN(C)CC2)c2ccccc2)cc1 (stereo unspecified) | 79.5
44 | COc1cccc(S(=O)(=O)N2C[C@@H](N(C)C)[C@H](C(C)C)C2)c1 | 72.2

Row | Compound | INHIBITION [%]
45 | Cc1noc(C)c1CN1CCCC2(C1)CN(c1nncs1)CCO2 (stereo unspecified) | -18.9
46 | Cc1cc(C)c(CNc2cnc3ccccc3n2)c(=O)[nH]1 | 12.9
47 | O=C(C1CCCC1)N1CCO[C@@H]2CNC[C@@H]21 | 8.33
48 | Cc1ncc2c(n1)CCCC2NC(=O)c1cnn(Cc2ccccc2)c1 (stereo unspecified) | -115
49 | COc1cccc([C@@H]2CCN(Cc3cn(C)c4ccccc34)C[C@H]2O)c1 | 78
50 | Cc1cc(C)c2c(NCCC34CCCN3CCC4)ncnc2n1 | -48.6
51 | O=C(c1ccncc1)N1CCN2C[C@H](Oc3cncnc3)C[C@H]2C1 | -105
52 | Cc1cccc(NC(=O)c2cccc(OCc3nnnn3C)c2)n1 | 80.7
53 | c1ccc(N2CCCC3(CCN(Cc4ccsc4)C3)C2)nc1 (stereo unspecified) | 82.6
54 | CCC12CN3CC(C)(CN(C1)C3c1[nH]c(=O)[nH]c(=O)c1C)C2=O (stereo unspecified) | -51.4
55 | CN1CCN(Cc2ccccc2Oc2nccc3occc23)CC1 | 77.4
56 | Cc1c(C(=O)O)nnn1Cc1cccc(C(F)(F)F)c1 | -66.5
57 | CS(=O)(=O)CCCNCc1c(Cl)cccc1N1CCCC1 | 72
58 | O=C(NCc1ccccn1)[C@@]12CCO[C@@H]1CCN(C1CCCC1)C2 | -21.2
59 | Cc1nc(CN2C[C@@H]3OCCN(c4ncc(F)cn4)[C@@H]3C2)cs1 | 52
60 | c1ccc(CN2C[C@@H]3COC[C@]3(COCc3ccncc3)C2)nc1 | -47.9
61 | CC1=NOC2(CCN(Cc3c[nH]c4ccccc34)CC2)C1 | -17.9
62 | O=C(N[C@H]1CN[C@H]2CCCO[C@H]21)c1ccno1 | -87.2
63 | Cc1n[nH]c2c1C(c1ccncc1)SCC(=O)N2 (stereo unspecified) | -28
64 | O=C(Cc1cnccn1)N1C[C@@H]2CC[C@H]1CN(Cc1cscn1)C2 | -120
65 | COc1cccc(CNCc2ccc(F)c(Cl)c2)c1O | 80
66 | COCCN1CCN(S(=O)(=O)C2CC2)Cc2ccc(C)nc21 | -12
